About 180 (0.19%) of roughly 93,000 compounds were called active. Many of the other results were omitted from the sample, so actives are more common in it than they were. Unmarked numbers belong to inactive results.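 The calls were made as follows: active = activation above the screen mean plus 3 SD, with well images confirming the hit on visual review (cut at about 28% in these data, passing the limit was not always enough); inconclusive = activation above that limit but images do not confirm it; inactive = activation not above that limit.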

The assay is described as follows: enhancers of endothelial VCAM-1 upregulation by TNFa – imaging, HUVEC, TNFa stimulus, immunofluorescence, primary screen (AID 808).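 Also: signal is the number of cytoplasmic VCAM-1 stained grains per positive cell.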 The following applies: HUVEC TNFa-stimulated VCAM-1 immunofluorescence, high-content imaging; at 2 µM; active compounds read high; scaled per plate to unstimulated/TNFa-only wells.
`Cc1cc(Cl)c(S(=O)(=O)NCC2CCCO2)cc1OCC(N)=O` (stereo not drawn): the activation is 25.1%.
As to `Cc1c(-c2ccccc2)nc(N)c(C#N)c1-c1cccs1`, the activation was -3.7%.
As to `C=CCn1c(Cn2nnc3ccccc32)nnc1SCC(=O)N/N=C/c1cc(Br)cc(OC)c1O`, the activation is 1.7%.
As to `O=C(CCCn1c(=O)[nH]c2cc(Cl)ccc2c1=O)NCCN1CCN(c2ccccc2)CC1`, the activation was 4%.
In the case of `CCOC(=O)CCP(=O)(O)C(O)(c1ccccc1)c1ccccc1`, the activation was -1.8%.
With `Cc1cc(=O)oc(C)c1C(=O)NC1CC(C)(C)NC(C)(C)C1`, the activation is 12.6%.
With `CCC(=O)NCCc1nc2ccccc2n1CC` the figure was -6.7%.
In the case of `COc1ccc(Cl)cc1C(=O)NCC#N`, the activation is 5.7%.
Regarding `COc1ccc(OC)c(NC(=O)CCN2CCC(C)CC2)c1`, the activation is 1.4%.
The result for `NC(=O)CCCC1=NS(=O)(=O)c2ccccc2N1` reads 2.1%.
Turning to `COc1ccc(OC)c(N=Cc2c(O)[nH]c3ccccc23)c1`, the activation is 41.3% (active).
With `O=C(OCC(=O)N1CCCC1)c1ccco1` the figure was -4.1%; with `Cc1ccc(CCNC(=O)C2CCN(S(=O)(=O)N3CCCC3)CC2)cc1`, -9.5%.
With `NNC(=O)C1CCCn2c1nc1sc3c(c1c2=O)CCCC3` (stereo not drawn) the figure was -4.7%.
As to `Cc1cccc(C(=O)NCCCN2CCCC2=O)c1`, the activation is 26%.
In the case of `COc1ccc(-c2c3c(=O)n(C)c(=O)n(C)c3cn2-c2cccc(OC)c2)cc1`, the activation is -7.7%.
For the molecule `CC(=O)c1ccc(OCCN2CCOCC2)cc1`, the activation was -16.7%.
As for `CC(C)N1C(=O)C2C(C(=O)NC3CCCCC3)C3C=CC2(O3)C1C(=O)NC1CCCC1` (stereo not drawn), the activation was -10.8%.
In the case of `CCN(CC)C(=O)CSC1c2ccccc2C(=O)N1c1ccccc1` (stereo not drawn), the activation is -7.1%.
For `O=C1CC(Sc2ncn[nH]2)C(=O)N1c1ccccc1` (stereo not drawn), the activation was 4.7%.
Regarding `CCC(=O)Nc1cccc(NC(=O)c2cccnc2)c1`, the activation is -7.7%.
For `CCN(CC(=O)NC(C)C)C(=O)CCNC(=O)c1ccc(Cl)cc1`, the activation was -9.6%.
For `COc1cc(/C=N/NC(=O)Nc2ccccc2)ccc1OCCOc1ccccc1C`, the activation is -51.1%.
As for `CCCNS(=O)(=O)c1ccc(CCC(=O)NCc2cccnc2)cc1`, the activation is 34.1%.
As to `COc1cccc(C(=O)Nc2ccc(NC(=O)c3ccco3)cn2)c1`, the activation is 8.2%.
`CC(=O)c1cccc(S(=O)(=O)N2CCC(n3nnc4cc(F)ccc43)CC2)c1`: the activation was -54.7%.
With `COC(=O)c1sc2ncccc2c1OCc1ccc(Cl)cc1Cl` the figure was -10.3%.
The result for `C/C(=C\C(=O)c1ccccc1)Nc1cccc(O)c1` reads 2.2%; that for `CCOc1ccc(NC(=O)CCC(=O)n2nc(C)cc2C)cc1`, -6.7%; that for `CC(=O)Nc1ccc(S(=O)(=O)NCCc2ccccc2)cc1`, -7.2%.
The result for `CSc1ccc(Cl)c(C(=O)OCC(=O)N2CC(C)OC(C)C2)c1` (stereo not drawn) reads 4.1%; that for `Cc1cccc2cc(CN(Cc3ccc4c(c3)OCO4)Cc3nnnn3C3CCCC3)c(=O)[nH]c12`, 37.5% (active); that for `CC(=O)c1ccc(Oc2cc(C)nc(-n3nc(C)cc3C)n2)cc1`, -75.8%.
For `CC(=O)Nc1ccc(S(=O)(=O)N2CCN(C(=O)c3ccccc3F)CC2)cc1`, the activation is -7.6%.
For `C=CCn1c2ccccc2c2nnc(SC(CC)C(=O)Nc3nc(C)c(C(=O)OCC)s3)nc21` (stereo not drawn), the activation is 10%.
In the case of `O=S(=O)(c1cccs1)N1CCN(Cc2ccccc2)CC1`, the activation is 6.9%.
For `COCCOC(=O)C1=C(C)N=c2s/c(=C\c3cccs3)c(=O)n2C1c1cccs1` (stereo not drawn), the activation is -3.2%.
With `Cc1cnc(NC(=O)C2CCCC2)s1`, the activation is -57.6%.
The result for `COc1ccccc1C(=O)C(O)c1ccccc1OC` (stereo not drawn) reads 4.6%.
With `CCCN1C(=O)C(NC(C)=O)c2cc(OC)ccc21` (stereo not drawn) the figure was -5.9%.
In the case of `CCOC(=O)N1CCN(C(=O)c2cc3c(ccc4ccccc43)oc2=O)CC1`, the activation is -5.2%.
For `c1ccc(-c2cn3cccnc3n2)cc1`, the activation is -0.6%.
For `Cc1cccc(Cn2c(SCCO)nc3c2c(=O)n(C)c(=O)n3C)c1`, the activation was -4.1%.
In the case of `CC(C)OC(=O)c1cc(NC(=O)C2C3CCC(O3)C2C(=O)O)cc(C(=O)OC(C)C)c1` (stereo not drawn), the activation is 15.7%.
On to `O=C(Nc1nccs1)C1CCN(S(=O)(=O)c2ccc(Cl)c(C(F)(F)F)c2)CC1`, for which the activation was -9.5%.
As to `COc1cccc(OCc2cc(/C=N/NC(=O)c3nc(Cl)c(Cl)c(N)c3Cl)ccc2OC)c1`, the activation is -6.7%.
Consider `CCOC(=O)c1ccc(NC(=O)CS(=O)(=O)c2cn(CC)c3ccccc23)cc1`, for which the activation is -6.9%.
The result for `CCOC(=O)CSc1nc2c(c(=O)n(C)c(=O)n2C)n1Cc1ccccc1F` reads -0.2%; that for `Cc1ccc(C(=O)Nc2ccc3c(c2)OCO3)cc1S(=O)(=O)N1CCCCC1`, 7.1%; that for `CC(=O)c1cc(NC(=O)c2ccccc2)c(=O)oc1/C=C/N(C)C`, 16.1%.
With `CC(C)Nc1nc(N(c2ccccc2)c2ccccc2)nc(-n2ccnc2)n1` the figure was 3.2%; with `CCCCN=C1N/C(=C\c2ccco2)C(=O)N1c1ccccc1`, -7.6%.
On to `COc1ccc(F)cc1S(=O)(=O)Nc1ccc2c(c1)OCO2`, for which the activation is 22.9%.
With `Cc1cc(=O)oc2cc(OCC3CC(c4ccccc4Cl)=NO3)ccc12` (stereo not drawn) the figure was -59.7%; with `CSc1nc2ccccc2cc1/C=C(\C#N)c1ccc(Cl)cc1Cl`, -3.2%; with `NC(=O)COc1ccc2c3c(c(=O)oc2c1)CCCCC3`, -35%.
The result for `Cn1c(C(=O)OC(C(=O)NC2CCCCC2)c2ccccn2)cc2sccc21` (stereo not drawn) reads 7.6%; that for `Cc1cccc(C)c1N1CCN(S(=O)(=O)N2CCOCC2)CC1`, -11.4%.
`CCOc1ccc(OCc2ccc(C(=O)Nc3cccc(C)n3)o2)cc1`: the activation was 9.1%.
In the case of `CC(=O)c1cnn(-c2cc(Oc3ccc(F)cc3)ncn2)c1C`, the activation was 50.8% (active).
As to `Cn1cc([N+](=O)[O-])c(C(=O)Nc2ccc3c(c2)OCCO3)n1`, the activation was -36.8%.
Take `Cc1cccc(OCCCC(=O)Nc2ccc(S(=O)(=O)N3CCCC3)cc2)c1`: the activation is -20.4%.
For the molecule `Cc1nnc(SCC(=O)NC2CCCC2)s1`, the activation was -13.9%.
